CASP6 VEID inh: caspase-6 (human) enzyme inhibition. P55212. inhibition, % at 12.5 µM. 0.53% of 350,000 active. purified caspase-6, Z-VEID-R110 cleavage fluorescence;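 active = mean inhibition across replicates at least about 35%, with every replicate also reaching that limit, limit read from the data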;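 note: 0% = median of neutral control wells and 100% = no fluorescence left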
Target sequence (P55212 24-179 limits assumed): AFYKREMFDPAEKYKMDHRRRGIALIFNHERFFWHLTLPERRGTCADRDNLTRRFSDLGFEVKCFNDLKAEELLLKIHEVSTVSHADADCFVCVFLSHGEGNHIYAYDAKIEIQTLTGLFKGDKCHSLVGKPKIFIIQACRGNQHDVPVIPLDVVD
Target sequence (P55212 194-293 limits assumed): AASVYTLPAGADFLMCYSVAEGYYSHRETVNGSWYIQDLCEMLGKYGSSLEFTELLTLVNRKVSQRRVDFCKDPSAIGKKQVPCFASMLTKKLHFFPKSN
MLL AF4-AF9 inh: MLL-AF4/AF9 protein interaction inhibition; inhibition, % at 10 µM; 0.47% of 350,000 active; P42568; AlphaScreen, biotin-AF4 peptide binding to FLAG-AF9; AID 651704;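 active = every replicate reaching a set inhibition limit, whatever the replicate mean, cut at about 25% in these data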;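 note: 0% = plate neutral control median and 100% = total signal loss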
RAD52 inh: inhibitors of human RAD52 DNA annealing; 0.46% of 360,000 active; recombinant RAD52 DNA annealing, FRET fluorescence; P43351; inhibition, % at 18.7 µM; AID 651710;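 active = every replicate showing at least 50% inhibition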
Ecoli rRNA inh: selective bacterial rRNA inhibition in E. coli. E. coli WT GFP vs humanized-ribosome RFP mutants, fluorescence, 24 h; hits give low values; DMSO median 0, no signal -100. GFP signal change (wild-type ribosome), % (test concentration not listed). 1.6% of 350,000 active;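 active = significant combined selectivity score with lowered wild-type GFP, culture density cut under 30%, mutant RFP and density less affected; inactive = any of these conditions unmet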
NSD2 inh: NSD2 (human) methyltransferase inhibition; O96028; AID 743445; NSD2 peptide methylation, AlphaScreen, 120 min; inhibition, % at 12.5 µM; 0.54% of 310,000 active; in the data active = inhibition above about 50%
* marks the source's active call; other numbers are inactive results; ! = not active in a repeat. A selection: hits, their analogues and other compounds. The true share with any hit is near 2.5%.

For Oc1ccc(N=Nc2n[nH]c(-c3ccc(Cl)cc3)n2)cc1 the results were CASP6 VEID inh -1, MLL AF4-AF9 inh 7, RAD52 inh -1 and Ecoli rRNA inh -18*.
Screening Cc1ccccc1-c1ccc([C@H]2[C@H](CO)N3CCCCN(S(=O)(=O)Cc4ccccc4)C[C@@H]23)cc1 returned CASP6 VEID inh -2, MLL AF4-AF9 inh 4, RAD52 inh 55* and Ecoli rRNA inh -58.
Screening C[C@@H]1CCCCO[C@@H](CN(C)C(=O)CCC(F)(F)F)[C@H](C)CN([C@@H](C)CO)C(=O)c2cc(NS(=O)(=O)c3ccc(F)cc3)ccc2O1 returned CASP6 VEID inh 2, MLL AF4-AF9 inh 1, RAD52 inh -14 and Ecoli rRNA inh -2.
`O=C(COc1ccc(S(=O)(=O)N2CCCC2)cc1)NCCC1=CCCCC1` gave CASP6 VEID inh -1, MLL AF4-AF9 inh -3, RAD52 inh -10, Ecoli rRNA inh -20* and NSD2 inh -1.
Screening COc1ccccc1-c1cnc2c(c1)C(=O)N([C@H](C)CO)C[C@@H](C)[C@@H](CN(C)C)O2 returned CASP6 VEID inh 2, MLL AF4-AF9 inh -2, RAD52 inh -11 and Ecoli rRNA inh 2.
Screening COc1ccccc1NS(=O)(=O)c1cc(C(=O)Nc2ccc(S(=O)(=O)Nc3onc(C)c3C)cc2)ccc1C returned CASP6 VEID inh 9, MLL AF4-AF9 inh 0, RAD52 inh -11, Ecoli rRNA inh -21* and NSD2 inh 10.
`COC(=O)c1sccc1NC(=O)CC1C(=O)NCCN1C(=O)Nc1cc(Cl)ccc1OC` (centres undefined) gave CASP6 VEID inh 2, MLL AF4-AF9 inh 2, RAD52 inh -1, Ecoli rRNA inh -22* and NSD2 inh 27.
Screening CCOc1cccc(/C=C(/C#N)c2nc3ccccc3[nH]2)c1OCC(=O)O returned CASP6 VEID inh 45*, MLL AF4-AF9 inh 2, RAD52 inh -28, Ecoli rRNA inh 2 and NSD2 inh 1.
`CO[C@@H]1CN(C)C(=O)c2cc(NC(=O)c3cnccn3)ccc2OC[C@H](C)N(C(=O)C2CC2)C[C@H]1C` gave CASP6 VEID inh -3, MLL AF4-AF9 inh -2, RAD52 inh -20 and Ecoli rRNA inh 4.
Screening COCC(=O)N1[C@@H](CO)[C@@H](c2ccccc2)[C@@H]1CNC(=O)c1ccccn1 returned CASP6 VEID inh -2, MLL AF4-AF9 inh -1, RAD52 inh -13 and Ecoli rRNA inh -1.
COc1ccc(/C=N/NC(=O)CCN2CCN(c3ccccc3)CC2)c(OC)c1OC was read as NSD2 inh -1.
`N#C/C(=N\Nc1ccc(F)cc1)C(=O)C1CC1` gave CASP6 VEID inh 0, RAD52 inh -50, Ecoli rRNA inh -34* and NSD2 inh -1.
COc1cccc(NC(=O)Nc2ccc3c(c2)C(=O)N(C)C[C@H](OC)[C@@H](C)CN(C)[C@@H](C)CO3)c1 was read as CASP6 VEID inh 2, MLL AF4-AF9 inh 9, RAD52 inh 79* and Ecoli rRNA inh 1.
O=C([C@H]1[C@H](CO)[C@H]2Cn3c(cccc3=O)[C@H]2N1Cc1ccccn1)N1CCC(Cc2ccccc2)CC1 was read as CASP6 VEID inh 41*, MLL AF4-AF9 inh -1, RAD52 inh -15 and Ecoli rRNA inh 1.
For O=C(Nc1ccc(S(=O)(=O)N2CCCCC2c2cccnc2)cc1)c1ccccc1F (centres undefined) the results were CASP6 VEID inh 2, MLL AF4-AF9 inh -2, RAD52 inh -9, Ecoli rRNA inh -35 and NSD2 inh -2.
Screening CC(=O)n1nc(-c2ccccc2)nc1NCc1ccc(N(C)C)cc1 returned CASP6 VEID inh 2, MLL AF4-AF9 inh 12, RAD52 inh -9, Ecoli rRNA inh -25* and NSD2 inh 1.
`O=C(Nc1ccc2c(c1)OCCO2)C(=S)NCc1ccccc1` gave CASP6 VEID inh -1, MLL AF4-AF9 inh -4, RAD52 inh -24, Ecoli rRNA inh -32* and NSD2 inh -5.
`COc1cccc(N2CCc3c(C)nc4ccc(Cl)cc4c32)c1` gave CASP6 VEID inh 3, MLL AF4-AF9 inh -7, RAD52 inh -32, Ecoli rRNA inh -6 and NSD2 inh -54.
`O=C(COC(=O)c1cccnc1Cl)Nc1ccccc1OC(F)F` gave CASP6 VEID inh -2, MLL AF4-AF9 inh -2, RAD52 inh -15, Ecoli rRNA inh -3 and NSD2 inh 0.
Fc1cccc(CN2[C@@H]3CNC[C@H]2C3c2ccc(-c3cccc(F)c3)cc2)c1 (some centres undefined) was read as CASP6 VEID inh 11, MLL AF4-AF9 inh 2, RAD52 inh 51*! and Ecoli rRNA inh -54.
Screening C[C@@H]1CN([C@H](C)CO)C(=O)c2cc(NC(=O)Nc3ccccc3)ccc2O[C@@H](C)CCCCO[C@@H]1CN(C)C(=O)NC1CCCCC1 returned CASP6 VEID inh -1, MLL AF4-AF9 inh 1, RAD52 inh -6 and Ecoli rRNA inh 1.
`COc1ccc(OCC(O)CN(CC(O)COc2ccc(OC)cc2)c2cccc(O)c2)cc1` (centres undefined) gave CASP6 VEID inh 3, MLL AF4-AF9 inh 12, RAD52 inh -1, Ecoli rRNA inh -30* and NSD2 inh 17.
Screening COc1ccc(Cl)cc1-n1c(=S)sc2c(=O)[nH]c(SCC(=O)C(C)(C)C)nc21 returned CASP6 VEID inh 7, MLL AF4-AF9 inh 5, RAD52 inh -11, Ecoli rRNA inh -24* and NSD2 inh 19.
For Cc1ccc(S(=O)(=O)N(C)C[C@H]2Oc3c(NC(=O)CCCCCC(=O)Nc4ccccc4N)cccc3C(=O)N([C@@H](C)CO)C[C@H]2C)cc1 the results were CASP6 VEID inh -2, MLL AF4-AF9 inh -12, RAD52 inh -13 and Ecoli rRNA inh -4.
`N#Cc1c(N2CCCCC2)nc(N)c2c(N)nc3c(c12)CC(CCl)O3` (centres undefined) gave CASP6 VEID inh 0, MLL AF4-AF9 inh -2, RAD52 inh -9, Ecoli rRNA inh -18 and NSD2 inh -1.
CCOC(=O)c1c(NC(=O)C2CC(Cl)=CCC2C(=O)O)sc2c1CC(C)(C)OC2 (centres undefined) was read as CASP6 VEID inh 43*, MLL AF4-AF9 inh -1, RAD52 inh -7, Ecoli rRNA inh -8 and NSD2 inh 2.
COc1ccc(NCC(=O)Nc2ccc(Cl)cc2C)c(OC)c1 was read as CASP6 VEID inh -1, MLL AF4-AF9 inh 14, RAD52 inh -16 and Ecoli rRNA inh -19*.
Screening C=CCOc1ccc(CNc2ccc3[nH]c(=O)[nH]c3c2)cc1 returned CASP6 VEID inh 8, MLL AF4-AF9 inh 4, RAD52 inh -9, Ecoli rRNA inh -14* and NSD2 inh 4.
Screening COc1cccc(CN2[C@@H](CO)[C@@H](c3ccccc3)C23CN(Cc2ccccc2OC)C3)c1 returned Ecoli rRNA inh -2.
`O=C(/C=C/c1ccc(O)cc1)c1ccccc1` gave CASP6 VEID inh 4, MLL AF4-AF9 inh -3, RAD52 inh -34, Ecoli rRNA inh 3 and NSD2 inh 25.
For CN(C)CCCNC(=O)[C@H]1[C@H](CO)[C@H]2Cn3c(ccc(C4=CCCC4)c3=O)[C@@H]1N2Cc1cocn1 the results were CASP6 VEID inh -1, MLL AF4-AF9 inh 2, RAD52 inh 10 and Ecoli rRNA inh 2.
Screening Cc1cc(NC(=O)COC(=O)CSCc2ccc(Cl)c(Cl)c2)no1 returned CASP6 VEID inh 1, MLL AF4-AF9 inh 7, RAD52 inh -9, Ecoli rRNA inh -22* and NSD2 inh 0.
